# From PubChem BioAssay (NCATS)
# Results filed as inconclusive are left out. Unmarked numbers belong to inactive results. Calls come from the whole dose curve; as a rule, active = well fitted inhibition curve with a large enough effect; inconclusive = small, poorly fitted or top-dose-only effect; inactive = no such curve, though single readings can be large or run the other way.
# Target: Retinaldehyde dehydrogenase 3 (Homo sapiens) (UniProt P47895)
# Test: qHTS for Inhibitors of the Aldehyde Dehydrogenase Family (ALDH1A3) Primary screen (AID 2061315);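 note: plate controls were DMSO vehicle for no effect and reference inhibitor for full effect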
# Details: ALDH inhibition qHTS; series mostly up to 56 µM; activity change, negative = inhibition: at the top concentration
row,SMILES,"activity change, negative = inhibition [%]"
1,CC1=C(C(=O)Nc2ccccc2)C(c2ccccc2Cl)N=C(Nc2nc3ccccc3o2)N1 (stereo not given),11
2,Cc1ccc(NS(=O)(=O)c2cc3c(cc2Cl)NC(=O)CO3)cc1Cl,12.5
3,CC(=O)Nc1sc2c(c1-c1ccc(-c3nn[nH]n3)cc1)CCNC2,-3.75
4,CC(C)c1ccccc1-c1nccc(NCc2ccc(-c3ccnc(C(F)(F)F)c3)cc2)n1,1.58
5,O=C(Nc1ccc(S(=O)(=O)Nc2nccs2)cc1)C1CCC2(CC1)CC2,17.1
6,O=[S+]([O-])(c1ccc2c(c1)OCCO2)N1CCN([S+](=O)([O-])c2ccc(F)cc2Br)CC1,3.71
7,COCCN(CCOC)c1nc(C)nc2c1nc(-c1ccccc1)n2CC1CCN(C)CC1,20.7
8,O=C1C(F)N([S+](=O)([O-])c2ccc3c(c2)OCCO3)CCN1[S+](=O)([O-])c1c(F)cccc1F (stereo not given),-3.86
9,c1nc(NCC2CCCO2)c2ccc(-c3ccc4c(c3)OCO4)cc2n1 (stereo not given),-5.51
10,Cc1c(C(O)(c2ccccc2)c2ccccc2)[n+]2ccccc2n1C,-6.94
11,O=C(CNC(=O)C1CCCCC1)OC(C(=O)Nc1cc(C(F)(F)F)ccc1Cl)c1ccccc1 (stereo not given),4.47
12,O=S1(=O)N=C(Oc2ccccc2C(F)(F)F)c2ccccc21,-0.889
13,Cc1cc(C)n2ncc(C(=O)Nc3cccc(C(F)(F)F)c3)c2n1,-1.12
14,CN(C)c1ccccc1-c1csc(N2CCC(C(N)=O)CC2)n1,-0.524
15,O=C(Cc1ccccc1)NC(c1ccco1)c1cc(Cl)c2cccnc2c1O (stereo not given),-3.36
16,CN(C)C(=O)c1cccc(-c2csc(N3CCC(C(N)=O)CC3)n2)c1,-10.2
17,COc1cccc(Cn2ncc3c4sc(Br)cc4n(C)c3c2=O)c1,1.31
18,COc1cccc(-c2ccc3ncnc(N(C)Cc4ccco4)c3c2)c1,3.72
19,CC(=O)Nc1sc2c(c1-c1cccc(N(C)C)c1)CCNC2,-18.4
20,COc1cc(Cn2ncc3c4sc(C)cc4n(C)c3c2=O)cc(OC)c1,7.21

row,SMILES,"activity change, negative = inhibition [%]"
1,COc1ccc(NS(=O)(=O)c2ccccc2C(=O)O)cc1,-5.23
2,Clc1ccc2ncc(-c3cccc(NC4CCNC4)n3)n2c1 (stereo not given),-11.6
3,COc1cnccc1-c1nc(Nc2ccc(F)c(F)c2)c2ccccc2n1,1.97
4,O=C1CCc2cc(S(=O)(=O)Nc3cccnc3)ccc2N1,-21.1
5,NCCCC[C@H](N)C(=O)Nc1ccc(Cl)cc1C(=O)c1ccc[nH]1,9
6,O=C1c2ccccc2C(=O)N1c1cccc(O)c1,-7.45
7,CCCCN1C(=O)c2ccccc2NC1c1ccc(OC)c(COc2c(C)cc(NC(C)=O)cc2C)c1 (stereo not given),-8.63
8,COc1cccc(N2C(=O)c3ccccc3C2=O)c1,6.81
9,O=C(Nc1ccccn1)c1sc2ccccc2c1Cl,-11.8
10,COc1ccc(C(=O)N(Cc2ccccc2)Cc2ccccc2)cc1COc1ccc(NC(C)=O)cc1,2.85
11,O=C(OCC#CCSc1nnc(-c2cccc3ccccc23)o1)c1ccc(F)c(F)c1,8.12
12,Cc1cc2c(s1)c1cnn(Cc3ccccc3Cl)c(=O)c1n2C,-13
13,O=C(OCC#CCSc1nnc(-c2cccc3ccccc23)o1)c1sc2ccccc2c1Cl,5.04
14,CCOC(=O)C1CCN(C(=O)C(C)(C)NC(=O)Nc2ccc(F)c(F)c2)CC1,8.05
15,Cc1nc(N2CCOCC2)c2nc(-c3ccccc3)n(CCN3CCOCC3)c2n1,-3.01
16,O=C(Nc1nc(-c2ccccc2)cs1)c1ccncc1NS(=O)(=O)c1ccc2c(c1)CCC2,13.9
17,Cn1nnnc1Sc1ncnc2scc(-c3cccc(F)c3)c12,9.37
18,CC(C)(C)OC(=O)Cc1nnc(-c2cc3ccccc3[nH]2)o1,0.531
19,Cc1cc(C)nc(NC(=S)N2CCN(c3nnc(C(F)(F)F)s3)CC2)c1,16.1
20,O=C(Nc1ccc(Cl)c(Cl)c1)Nc1nc(-c2ccncc2)cs1,-1.66
